{
  "source": "PubChem BioAssay (NCI)",
  "note": "About 83,000 compounds went through this panel and 20% of them were active in at least one assay; those are over-represented in the sample as a whole.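 Testing used 96-well plates and a 48-hour single-concentration exposure. Example: -40 means 40% of the starting cells died.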 Values without a mark were called inactive. Calls of active or inactive are those of the source. How the source made its calls: active means growth percent below 10; inactive means the rest.",
  "data": [
    {"test_system": "HL-60(TB) leukemia", "test": "NCI-60 one-dose screen, 48 h (100 = growth as untreated, 0 = no growth, -100 = all killed)", "conditions": "10 µM unless noted", "values": [
      {"smiles": "CCN(CC)C(=S)SCCO", "growth": "102%"},
      {"smiles": "NCc1cn2cc(Cl)sc2n1", "growth": "129%"},
      {"smiles": "O=c1[nH]nc(SC2CCCCC2)c(=O)[nH]1", "growth": "108%"},
      {"smiles": "CCOC(=O)/C=C1\\SC(=Nc2ccc(C#N)cc2)N(CCN2C(=O)/C(=C/C(=O)OCC)SC2=Nc2ccc(C#N)cc2)C1=O", "growth": "55.5%"},
      {"smiles": "Cn1nc(C(F)(F)F)cc1-c1cc(Cl)c(OCc2ccc(Cl)cc2)c(-c2ccc(Cl)c(C(F)(F)F)c2)c1O", "growth": "-24.3% (active)"},
      {"smiles": "OCCNc1nc(NCCO)nc(Nc2ccc(C3=NN(c4cc(Cl)cc(Cl)c4)C(c4ccc(Cl)cc4)C3)cc2)n1", "note": "(stereo not given)", "growth": "13.7%"},
      {"smiles": "CC(Br)c1nc2ccccc2cc1C(N)=O", "note": "(stereo not given)", "growth": "104%"},
      {"smiles": "CCCC1C(C(=O)OCC)=C(N)Oc2cc(O)ccc21", "note": "(stereo not given)", "growth": "102%"},
      {"smiles": "Cn1ccc(=Nc2ccc(NC(=O)c3ccc(N=c4ccn(C)c5ccc([N+](=O)[O-])cc45)cc3)cc2)cc1", "growth": "76.7%"},
      {"smiles": "CC(C)c1c(C(=O)c2ccccc2)c(-c2ccccc2)c(-c2ccc(F)cc2)n1CC[C@@H](O)C[C@@H](O)CC(=O)O", "growth": "74%"},
      {"smiles": "COc1ccccc1/C=C/C1=C(C)CCC(c2ccccc2OC)C1C", "note": "(stereo not given)", "growth": "-41.1% (active)"},
      {"smiles": "Clc1cc(Cl)cc(Nc2ccc3cc(OCCCN4CCOCC4)ccc3n2)c1", "growth": "26.7%"},
      {"smiles": "COCCCNS(=O)(=O)c1ncnc2nc[nH]c12", "growth": "82.2%"},
      {"smiles": "Cc1nc(Sc2nc3ccc([N+](=O)[O-])cc3s2)sc1C", "growth": "-41.7% (active)"},
      {"smiles": "O=C1NC(=S)NC(=O)C1=Cc1cn(Cc2cn(Cc3cccc4ccccc34)nn2)c2ccccc12", "growth": "106%"}
    ]}
  ]
}
